In all, about 310,000 compounds went through this assay and about 14,000 (4.5%) showed an effect of 50% or more. Effects have a minus sign here. What follows is part of a selection rich in strong results, with near analogues and random picks from the rest.
Target: human ether-à-go-go-related gene (hERG) potassium channel (human, UniProt Q12809)
Assay: primary screen, population patch clamp on CHO cells stably expressing hERG; higher = less effect of the substance
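Also: peak tail current of the secondary pulse compared with the same well before compound.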

Sequence of human ether-à-go-go-related gene (hERG) potassium channel (Q12809 whole entry, looked up): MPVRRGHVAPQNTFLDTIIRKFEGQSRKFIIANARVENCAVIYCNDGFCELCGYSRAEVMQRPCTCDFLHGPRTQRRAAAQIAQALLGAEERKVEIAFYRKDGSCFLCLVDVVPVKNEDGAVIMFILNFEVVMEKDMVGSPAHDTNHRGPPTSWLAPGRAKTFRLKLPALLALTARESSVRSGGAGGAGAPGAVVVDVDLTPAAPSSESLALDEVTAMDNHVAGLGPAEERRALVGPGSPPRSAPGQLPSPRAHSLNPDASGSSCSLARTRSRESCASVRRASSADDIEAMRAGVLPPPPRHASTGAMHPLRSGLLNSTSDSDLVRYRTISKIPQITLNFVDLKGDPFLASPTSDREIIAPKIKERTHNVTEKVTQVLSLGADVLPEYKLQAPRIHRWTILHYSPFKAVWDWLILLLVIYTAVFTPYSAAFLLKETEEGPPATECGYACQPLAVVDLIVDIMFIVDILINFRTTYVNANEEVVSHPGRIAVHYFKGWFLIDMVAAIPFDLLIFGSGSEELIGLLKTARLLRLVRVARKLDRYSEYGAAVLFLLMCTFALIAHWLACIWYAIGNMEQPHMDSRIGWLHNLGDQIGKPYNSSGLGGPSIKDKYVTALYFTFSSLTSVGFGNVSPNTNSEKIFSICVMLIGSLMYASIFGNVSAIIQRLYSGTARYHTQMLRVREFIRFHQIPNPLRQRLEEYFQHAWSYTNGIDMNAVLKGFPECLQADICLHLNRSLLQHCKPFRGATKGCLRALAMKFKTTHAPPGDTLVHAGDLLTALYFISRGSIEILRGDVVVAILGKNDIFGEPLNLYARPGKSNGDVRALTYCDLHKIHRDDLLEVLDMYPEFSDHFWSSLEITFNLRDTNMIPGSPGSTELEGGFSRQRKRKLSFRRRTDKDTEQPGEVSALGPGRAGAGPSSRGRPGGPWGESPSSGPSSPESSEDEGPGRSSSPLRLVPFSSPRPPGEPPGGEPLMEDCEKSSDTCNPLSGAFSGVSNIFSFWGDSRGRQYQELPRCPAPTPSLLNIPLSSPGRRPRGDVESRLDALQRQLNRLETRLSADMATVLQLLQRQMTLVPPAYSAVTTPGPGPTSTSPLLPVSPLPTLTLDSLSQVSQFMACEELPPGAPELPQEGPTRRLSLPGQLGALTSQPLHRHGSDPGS

| SMILES | hERG current change (%, negative = inhibition) at 10uM |
| --- | --- |
| O=S(=O)(c1ccc(Br)cc1)N1CCN=C1SCc1cccc(F)c1 | 8.08% |
| Cc1cc(C)n2nc(C(=O)N3CCN(c4ccc([N+](=O)[O-])cc4)CC3)nc2n1 | -71.4% |
| CC(C)c1ccc(/C=C2\SC(=O)N(CC(=O)NCCCn3ccnc3)C2=O)cc1 | -76.9% |
| COc1ccc(C(=O)Nc2ccc(S(=O)(=O)N3CCCCC3C)cc2)c(OC)c1OC (centres unmarked) | -6.46% |
| O=C(c1sc2cc(Cl)ccc2c1Cl)N1CCN(CCc2ccccn2)CC1 | -69.6% |
| Cc1ccc(-c2nc(CS(=O)CC(=O)NCCN3CCCC3)c(C)o2)cc1 (centres unmarked) | -5.74% |
| CCOc1c2ccc(C(=O)NCc3ccc4c(c3)OCO4)cc2nn1C | 17.6% |
| COC(=O)c1ccc(NC(=O)CCc2nnc3ccc(NCc4ccco4)nn23)cc1 | 18.4% |
| N#Cc1c(Cl)nsc1NC(=O)c1ccccc1 | 8.24% |
| CCCOc1ccc(C(=O)C(CN2CCOCC2)c2ccccc2)cc1 (centres unmarked) | -8.97% |
| O=C(COC(=O)C1CCC(=O)N1)Nc1ccc(Br)cc1 (centres unmarked) | 12% |
| O=C(C1CCCN(Cc2ccccc2F)C1)N1CCc2ccccc2C1.O=C(O)C(=O)O (centres unmarked) | -22.6% |
| CCOC(=O)C(NC(=O)C1CCCN1C(=O)OCc1ccccc1)C(=O)OCC (centres unmarked) | -0.938% |
| CCN(C(=S)Nc1ccc(OC(F)F)cc1)C1CCCCC1 | -22.8% |
| Fc1ccc(C(c2nnnn2Cc2cccs2)N2CCN(C3CCCCC3)CC2)cc1 (centres unmarked) | -60.3% |
| CCOc1ccc(N2C(=O)CC(NCCNc3ccc(C(=O)c4cccs4)cc3)C2=O)cc1 (centres unmarked) | -71.5% |
| CC(C(=O)OCC(=O)c1cccc([N+](=O)[O-])c1)N1C(=O)C2C3CCC(C3)C2C1=O (centres unmarked) | 2.55% |
| Cn1cc(C(=O)c2ccc(Cl)cc2Cl)cc1C(=O)N/N=C(\N)COc1cccc(C(F)(F)F)c1 | -4.61% |
| CCOC(=O)c1ccc(CS(=O)c2ccc(Cl)cc2)o1 (centres unmarked) | -3.47% |
| Cc1ccc(C(=O)OCC(=O)Nc2ccc(C(N)=O)cc2)s1 | 10.1% |
| COC(=O)c1ccc(-c2nc3ccccc3[nH]2)cc1 | 17.8% |
| COc1ccc(-c2cc(C(=O)N/N=C(\C)c3cccnc3)c3ccccc3n2)c(OC)c1 | 1.6% |
| O=C(CN1CCN(C(=O)c2ccco2)CC1)Nc1cccc([N+](=O)[O-])c1 | -49.1% |

| SMILES | hERG current change (%, negative = inhibition) at 10uM |
| --- | --- |
| Cc1ccc(C(=O)NCC(=O)NCC(=O)OCC(=O)c2ccc(Br)cc2)cc1 | 7.3% |
| N#Cc1cccc(C(c2nnnn2C2CCCC2)N2CCC(Cc3ccccc3)CC2)c1 (centres unmarked) | 8.5% |
| COc1ccc(N2CC(C(=O)N3CCN(C)CC3)CC2=O)cc1 (centres unmarked) | 15.4% |
| Cc1ccc(Nc2nc(N)nc(CN3CCN(C)CC3)n2)cc1 | -27.8% |
| CC/C(=N/NC(=O)CCC(=O)Nc1ccccc1OC)c1ccccc1 | -1.67% |
| COc1cccc(CNC(=O)CCC2CCCN(C/C=C/c3ccccc3OC)C2)c1 (centres unmarked) | -68.5% |
| Nc1ncc(Br)cc1S(=O)(=O)NCCC(=O)N1CCN(c2ccccc2)CC1 | -8.45% |
| c1ccc(Oc2cccc(OCCn3cncn3)c2)cc1 | -12.7% |
| O=C(N/N=C\c1ccc(Br)cc1)c1ccc(Cn2cccn2)o1 | -34.1% |
| CCN(CC)c1nc(C)nc2c1sc(=S)n2C | -1.82% |
| COCCNC(=O)c1cn(C)c2ccc(S(=O)(=O)N3CCCCC3)cc2c1=O | 11.1% |
| CCOc1ccc2c(c1)C(N(CCN1CCOCC1)C(=O)Nc1ccccc1)CC(C)(C)O2 (centres unmarked) | -19.1% |
| COc1cc(NC(=O)Cn2nc(C(F)(F)F)c(Br)c2C)cc([N+](=O)[O-])c1 | 27.7% |
| COc1ccc([C@@H]2CC=C(C(=O)O)[C@H](c3ccc(F)cc3)N2S(=O)(=O)c2ccc(Cl)cc2)cc1 | 27.2% |
| COc1ccccc1CN(Cc1ccco1)S(=O)(=O)c1ccc(-n2cnnn2)c(OC)c1 | 7.21% |
| O=C1N(Cc2cccc(Cl)c2)C[C@@H]2C[C@@H](c3cccn3-c3ccccn3)N3CCC[C@@]123 | -73.5% |
| CSc1nnc(NC(=O)c2nc(S(=O)(=O)Cc3ccccc3)ncc2Cl)s1 | 0.719% |
| N=C1C(c2nc(-c3ccc(Cl)cc3)cs2)=C(O)CN1NC(=O)c1ccc(O)cc1 | 4.02% |
| O=C1CCCC2=C1C(c1cccs1)n1nc(SCc3ccc(C(=O)O)cc3)nc1N2 (centres unmarked) | 2.81% |
| ClCc1csc(N/N=C/c2cccs2)n1 | 11.8% |
| OCCCc1cn(CC2CCCCC2)nn1 | 2.61% |
| CN(C)S(=O)(=O)c1cccc(NC(=O)c2cccc(S(=O)(=O)N3CCCCC3)c2)c1 | -27.9% |
| CCN(CC(=O)Nc1c(F)cccc1F)C(=O)c1cc([N+](=O)[O-])ccc1N1CCOCC1 | -4.57% |

| SMILES | hERG current change (%, negative = inhibition) at 10uM |
| --- | --- |
| CC(=O)N1CCc2cc(Br)cc(S(=O)(=O)NCc3ccc(Cl)cc3)c21 | -58.6% |
| Cc1ccc2c(CC(=O)Nc3c(C)n(C)n(-c4ccccc4)c3=O)coc2c1 | -7.21% |
| O=C(CSc1nnc(-c2cccnc2)n1Cc1ccco1)c1ccc(Cl)cc1 | -63.6% |
| O=C(c1ccccc1)N1CCN(C(=S)NCCc2ccccc2)CC1 | -65.7% |
| CCOC(=O)c1c(NC(=S)N2CCCCC2)sc2c1CCN(C(=O)OCC)C2 | -1.16% |
| CCCCc1nnc(NC(=O)C23CC4CC(CC(NC(C)=O)(C4)C2)C3)s1 | -1.81% |
| CCCCNc1c(-c2ccc(OC)c(SC3CCCCC3)c2)nc2cc(C)ccn12.O=C(O)C(F)(F)F | 12.6% |
| COc1ccccc1Nc1nc(N)nc(CSC(=S)N2CCCCC2C)n1 (centres unmarked) | -5.64% |
| Cc1cccc(C(=O)NCCN(C)C)c1.Cl | 8.43% |
| COc1cc(N(C)C)c([N+](=O)[O-])cc1C(=O)NC(C)CNc1ccc([N+](=O)[O-])cc1Cl (centres unmarked) | -2.36% |
| CCCOc1ccc(C(=O)N(Cc2cccs2)C2CCS(=O)(=O)C2)cc1 (centres unmarked) | -8.87% |
| Cc1ccc(NC(=O)/C=C\C(=O)O)c([N+](=O)[O-])c1 | 21.4% |
| Cc1ccc2cc(C)c3nnc(SCC(=O)Nc4nc5c(s4)CCCC5)n3c2c1C | -53.8% |
| COc1ccc(-c2oc3ncnc(NCCN4CCOCC4)c3c2-c2ccc(OC)cc2)cc1 | 2.75% |
| COc1ccc(NC(=O)CNC(=O)Cn2ccc3ccccc3c2=O)c(OC)c1 | 15% |
| O=C(NCC(c1ccco1)N1CCc2ccccc21)c1ccccc1 (centres unmarked) | -3.78% |
| Cn1nc(C(=O)Nc2cccc(S(=O)(=O)N3CCCC3)c2)c2ccccc2c1=O | -4.87% |
| COc1ccccc1-c1ccc(SCC(=O)NC2CCCC2)nn1 | -24.5% |
| COc1ccc(NC2SC(=O)N(C)C2=O)cc1 (centres unmarked) | 1.36% |
| CC(=O)Nc1ccc(S(=O)(=O)N2CCC3(CC2)CC(=O)c2ccccc2O3)cc1 | -36.6% |
| c1ccc(Cc2nn3c(-c4ccncc4)nnc3s2)cc1 | -38.6% |
| c1ccc(N(c2ccccc2)c2nc(-n3ccnc3)nc(-n3ccnc3)n2)cc1 | -24.2% |
| COc1ccc(CC(NC(C)=O)C(=O)NC2CCN(C(=O)Nc3ccccc3Cl)CC2)cc1OC (centres unmarked) | 12.7% |

| SMILES | hERG current change (%, negative = inhibition) at 10uM |
| --- | --- |
| CCOc1ccc2c(c1)-c1c(ssc1=S)C(C)(C)N2 | 4.44% |
| O=C(O)CSc1nnc(COc2cccc3ccccc23)n1Cc1ccccc1 | 21.3% |
| CCN(CC)CCNC(=O)c1sc2nc(-c3ccccc3)cn2c1C | -67.4% |
| CCN1CC2C3CCC(C)(O3)C2C1 (centres unmarked) | -73.1% |
| CC(=O)N/C(=N/c1nc(C)cc(C)n1)Nc1ccc(C)cc1C | -10.6% |
| COc1cc(/C=N/NC(=O)c2ccncc2)ccc1OC(=O)c1ccccc1Cl | -50.8% |
| CCCOC(=O)c1ccc(NC(=O)c2ccccc2OC)cc1 | 4.44% |
| Cc1cccc(C(=O)NC2CC3CCCC(C2)N3Cc2ccccc2)c1 (centres unmarked) | -40.9% |
| O=C(NNC(=O)C1COc2ccccc2O1)c1ccccc1 (centres unmarked) | -1.85% |
| COc1ccccc1NC(=O)CCC(=O)O | 23.4% |
| Cc1nnc(NC2=NCCC2)o1 | 3.71% |
| CCc1ccc(NC(=O)CSc2nc3ccccc3c(=O)n2CCN2CCOCC2)cc1 | -67.6% |
| CC1CCCN(C(=O)C2CCCN(S(=O)(=O)c3cccc4nsnc34)C2)C1 (centres unmarked) | 2.02% |
| CC1(C)CCCC2=C1CC1C(=O)N(Cc3cccnc3)C(=O)C1C2 (centres unmarked) | -5.71% |
| C/C(Cl)=C\Cn1c(NCCc2ccccc2)nc2c1c(=O)n(C)c(=O)n2C | -9.3% |
| COc1ccc(-c2[nH]ncc2CN(CCO)Cc2cccs2)c(F)c1 | 4.65% |
| O=C(CN1CCCCCC1)NN(Cc1ccccc1)c1ccccc1.O=C(O)C(=O)O | -72.3% |
| Cc1cc(C)n(-c2nc(N(C)C)nc(N3CCOCC3)n2)n1 | -6.78% |
| Cn1nccc1C(=O)N1CCOCC1 | 5.59% |
| CC1CCCC(N2CCN(C(=O)c3cccc(F)c3)CC2)C1.O=C(O)C(=O)O (centres unmarked) | -6.93% |
